Only some compounds are listed: those with a hit (about 2.8% of all), similar ones and a draw of the others.
B2AR arrestin – qHTS assay of beta-arrestin-biased ligands of beta2-adrenergic receptor | Beta-2 adrenergic receptor (Homo sapiens), P07550 | beta-arrestin recruitment to beta2AR, cell-based reporter | Potency, µM (top dose mostly 46.1 µM), inactives show top-dose activation, usual class: activators | hit rate 0.02% among 330,000 | AID 492947, 2010; active means well fitted activation curve with a large enough effect; inconclusive means small, poorly fitted or top-dose-only effect;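 further: potency means the concentration at half of the fitted maximal effect; 0% = DMSO controls and full agonism = EC100 isoproterenol or metaproterenol; nearly all actives have a fitted effect of over 65% in size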
Giardia kill – Small Molecules that selectively kill Giardia lamblia: qHTS; AID 540267, 2011; activity change, % at 7.66 µM, hits read low; Giardia lamblia trophozoite viability; hit rate 0.15% among 340,000; in the data active means activity change below about -80%; inconclusive means between about -30% and that limit;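 further: parasites exposed to compound for two days anaerobically before the ATP read; on the % scale 0 is the no-effect control and ±100 the full control effect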
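ATP-content bioluminescence gauges trophozoite survival. Cells (100/well) receive compound and incubate anaerobically for 48 hrs at 37 deg C; detection reagent follows for 15-30 min at room temperature.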
D3 ag – qHTS of D3 Dopamine Receptor Agonist: qHTS. D(3) dopamine receptor (Homo sapiens), P35462. D3R DiscoveRx beta-arrestin cells, luminescence, 90 min. AID 652048, 2013. hit rate 0.58% among 410,000. max activation, %; in the data active means max activation above about 30%; further: 0% is about no effect
Target sequence (P35462 whole entry, looked up): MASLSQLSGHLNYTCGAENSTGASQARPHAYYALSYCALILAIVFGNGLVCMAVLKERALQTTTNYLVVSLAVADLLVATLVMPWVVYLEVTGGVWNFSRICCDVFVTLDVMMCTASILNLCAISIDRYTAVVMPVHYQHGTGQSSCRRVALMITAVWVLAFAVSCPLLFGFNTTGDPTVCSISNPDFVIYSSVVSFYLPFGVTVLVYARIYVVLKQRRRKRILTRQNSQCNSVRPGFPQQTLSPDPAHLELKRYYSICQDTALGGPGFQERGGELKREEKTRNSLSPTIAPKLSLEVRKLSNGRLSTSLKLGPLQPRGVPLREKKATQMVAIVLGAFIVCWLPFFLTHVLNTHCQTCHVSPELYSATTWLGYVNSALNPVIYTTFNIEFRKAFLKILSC
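Cells at 1500/well, incubated overnight, then treated with pinned compounds (dopamine as control) for 90 min at 37 degrees C. DiscoveRx reagent added for 30 - 60 minutes at room temperature; luminescence read.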
DRD3 antagonist – qHTS of D3 Dopamine Receptor Antagonist: qHTS; D(3) dopamine receptor (Homo sapiens), P35462; D3R cells, DiscoveRx beta-arrestin luminescence, antagonist mode; active compounds read low; max response, negative = inhibition, %; hit rate 2.5% among 360,000; AID 652054, 2013; in the data active means max response below about -50%; inconclusive means no clear call, values can overlap the other calls; further: on the % scale 0 is the no-effect control and ±100 the full control effect
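Cells plated overnight at 1500 cells/well, then exposed to library compounds with dopamine controls for 90 minutes at 37 degrees C. DiscoveRx reagent added for 30–60 minutes at room temperature; luminescence read, quantitative HTS format.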
Numbers without * were called inactive.

What do the screens show for `COc1cc(/C=N/NC(=O)c2nnn(-c3nonc3N)c2C(C)C)ccc1OCc1ccc(F)cc1`?
B2AR arrestin: -0.1%; Giardia kill: -15.2; D3 ag: 56.7*; DRD3 antagonist: 74.5

What do the screens show for `O=C(Nc1ccc(NC(=O)c2ccc([N+](=O)[O-])o2)cc1Cl)c1ccco1`?
B2AR arrestin: -0.7%; Giardia kill: -92.4*; D3 ag: 3.1; DRD3 antagonist: -5.9

Results for COc1cc(NC(=O)C[n+]2ccc(C(=O)c3ccccc3)cc2)cc(OC)c1 ?
B2AR arrestin: 0.1%; Giardia kill: -7.5; D3 ag: -19.6; DRD3 antagonist: -72.1*

How did COc1ccccc1NC(=O)CN1CCC(C(=O)c2ccc(F)cc2)CC1 do in these assays?
B2AR arrestin: -0.9%; Giardia kill: 5.5; D3 ag: -6.0; DRD3 antagonist: -70.3*

How did Cc1cccc(C)c1OCC(O)CNC(C)(C)C (stereo not drawn) do in these assays?
B2AR arrestin: -0.2%; Giardia kill: -2.8; D3 ag: -0.3; DRD3 antagonist: -51.1*

Results for O=C(CN1C(=O)COc2ccccc21)NCCN1CCC(Cc2ccccc2)CC1 ?
B2AR arrestin: 0.2%; Giardia kill: 0.2; D3 ag: -28.8; DRD3 antagonist: -56.6*

Results for COc1cccc(NC(=O)c2oc3ccccc3c2NC(=O)C23CC4CC(CC(C4)C2)C3)c1 ?
D3 ag: -4.8

Results for O=C(Nc1ccc(Nc2ccccc2)cc1)c1cc([N+](=O)[O-])ccc1Cl ?
B2AR arrestin: 13.6%; Giardia kill: -11.4; D3 ag: -6.7; DRD3 antagonist: -51.1*

How did COc1ccc(CCC(C)NC2CCCCCCC2)cc1 (stereo not drawn) do in these assays?
B2AR arrestin: 0.1%; Giardia kill: -8.6; D3 ag: -11.0; DRD3 antagonist: -67.2*

Results for CC1(C)N=C(N)N=C(N)N1c1ccc(OCCCOc2ccccc2)c(Cl)c1 ?
B2AR arrestin: -0.8%; Giardia kill: 13.7; D3 ag: 0.5; DRD3 antagonist: -2.5

What do the screens show for `COc1ccc(NC(=S)N(CCCN2CCC(C)CC2)Cc2cccs2)cc1Cl`?
B2AR arrestin: -0.2%; Giardia kill: -4.8; D3 ag: -23.8; DRD3 antagonist: -79.8*

How did CS(=O)(=O)c1ccc(C(=O)OCc2nnc(-c3ccccc3)o2)cc1[N+](=O)[O-] do in these assays?
B2AR arrestin: -0.3%; Giardia kill: 5.2; D3 ag: -15.3; DRD3 antagonist: -59.9*

How did CN(C(=O)c1cc2c(Cl)nc3ccccc3c2s1)c1cccc(C(F)(F)F)c1 do in these assays?
D3 ag: 4.7

Results for O=C(/C=C/c1ccc(Br)cc1)NC(=S)NNC(=O)c1ccco1 ?
B2AR arrestin: 0.2%; Giardia kill: 13.2; D3 ag: -9.8; DRD3 antagonist: -83.6*

What do the screens show for `Cc1cc(C)c(C)c(OCCCCN2CCCCC2)c1`?
B2AR arrestin: -0.8%; Giardia kill: 20.2; D3 ag: -24.4; DRD3 antagonist: -55.1*

Results for Cc1ccccc1OCC(=O)Nc1nnc(S(=O)(=O)N(C)c2ccccc2)s1 ?
D3 ag: -3.4

What do the screens show for `COc1ccc(CCNCC(O)COc2cccc(C)c2)cc1OC` (stereo not drawn)?
D3 ag: -6.7

What do the screens show for `Cc1ccc2nc(N3CCC(C(=O)N4CCN(c5cccc(Cl)c5)CC4)CC3)[nH]c2c1`?
D3 ag: -13.1

What do the screens show for `O=c1c2ccccc2[nH]c(=S)n1CCCN1CCC(Cc2ccccc2)CC1`?
B2AR arrestin: 0.4%; Giardia kill: -16.2; D3 ag: -17.4; DRD3 antagonist: -90.1*

Results for COc1cccc(OCCOc2ccccc2[N+](=O)[O-])c1 ?
Giardia kill: -15.0; D3 ag: -7.1; DRD3 antagonist: -22.9

How did O=c1c(-c2cc(-c3ccccc3)nc3c2COc2ccccc2-3)coc2ccc(Cl)cc12 do in these assays?
D3 ag: -1.0

What do the screens show for `COc1ccc(NC(=O)Nc2ccccc2OC)cc1`?
B2AR arrestin: 0.0%; Giardia kill: 9.1; D3 ag: -5.6; DRD3 antagonist: 4.1

What do the screens show for `Cc1ccccc1NC(=O)Cc1nc(COC(=O)c2ccc(NC(N)=O)cc2)cs1`?
B2AR arrestin: -0.5%; Giardia kill: -15.4; D3 ag: 0.4; DRD3 antagonist: 11.5

What do the screens show for `COc1cc(NC(=O)Cn2c(=O)nc(-c3ccccc3F)c3cc(Cl)ccc32)cc(OC)c1`?
D3 ag: -0.6

What do the screens show for `Cc1[nH]c2ccccc2c1CC#N`?
B2AR arrestin: -0.9%; Giardia kill: 4.2; D3 ag: 3.6; DRD3 antagonist: 23.3

What do the screens show for `COc1ccc(NC(=S)NC(NC(=O)/C=C/c2ccccc2)C(Cl)(Cl)Cl)cc1` (stereo not drawn)?
B2AR arrestin: 0.1%; Giardia kill: 18.9; D3 ag: -7.2; DRD3 antagonist: -68.9*

How did O=[N+]([O-])C(/C=C(\Cl)[N+](=O)[O-])=C(N1CCCCC1)N1CCCCC1 do in these assays?
B2AR arrestin: 0.0%; Giardia kill: -82.0*; D3 ag: -13.1; DRD3 antagonist: -16.8

What do the screens show for `Cc1nc(SC(C)C(=O)Nc2ccccc2Cl)cc(-c2ccccc2)n1` (stereo not drawn)?
D3 ag: 17.3

What do the screens show for `CC(OCc1ccccc1)C(NC(=O)OC(C)(C)C)C(=O)NC1COC2CC(n3cc(F)c(=O)[nH]c3=O)OC12` (stereo not drawn)?
Giardia kill: -23.0

How did NC1=C(Cl)C(=O)c2ccccc2C1=O do in these assays?
Giardia kill: -25.5; D3 ag: 5.9; DRD3 antagonist: -19.5

How did CC(C)CNC(=O)C1(C)CCCN1C(=O)C(C)(C)Oc1ccc(Cl)cc1 (stereo not drawn) do in these assays?
D3 ag: -21.3; DRD3 antagonist: -100.4*

How did CCOC(=O)c1c(SCCN2CCCC2)n(-c2ccccc2)c(=S)n(-c2ccccc2)c1=O do in these assays?
Giardia kill: -0.1; D3 ag: -17.0; DRD3 antagonist: -119.3*

Results for Cc1cc(N)n(-c2ncnc3scc(-c4ccc(Cl)cc4)c23)n1 ?
B2AR arrestin: 0.3%; Giardia kill: 6.0; D3 ag: 5.4; DRD3 antagonist: 5.4

Results for CCOC(=O)C(C)Nc1ncnc2onc(C)c12 (stereo not drawn) ?
D3 ag: 6.7

What do the screens show for `COc1ccc(CNCc2cccc(Cl)c2)cc1`?
B2AR arrestin: -0.4%; Giardia kill: 0.2; D3 ag: -13.5; DRD3 antagonist: -50.5*

How did COC(=O)CN1C(=O)CSc2ccc(S(=O)(=O)Nc3ccc(C(C)=O)cc3)cc21 do in these assays?
D3 ag: -12.5

How did CCOC(=O)c1cc(C#N)c(N2CCN(C)CC2)nc1-c1ccccc1 do in these assays?
B2AR arrestin: 0.3%; Giardia kill: -21.5; D3 ag: -22.8; DRD3 antagonist: -69.4*

Screens as filed in PubChem.
